Screens (PubChem BioAssay)
PTPN22 inh 2: LYP (human) phosphatase inhibition | AID 640 | inhibition, % at 2 µM | Q9Y2R2 | hit rate 0.21% among 96,000 | recombinant LYP catalytic domain, DiFMUP fluorescence;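 active = inhibition at 2 µM at or above a set limit, the screen mean plus 3 SD, cut at about 24% in these data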;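 note: 0% = DMSO with enzyme and 100% = enzyme fully blocked by orthovanadate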
PTPN22 act: LYP (human) phosphatase activation; Q9Y2R2; recombinant LYP, DiFMUP fluorescence; 0 = plate median, 100 = signal doubled; activation, % at 2 µM; hit rate 0.11% among 96,000;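 active = activation at 2 µM above a set limit, the mean plus 5 SD, cut at about 37% in these data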
MRP1 act: activates MRP-1. H69AR cells + doxorubicin, viability rescue, CellTiter-Glo. viability increase, % at 10 µM. hit rate 0.61% among 140,000. AID 799;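 active = viability gain under doxorubicin at or above a set limit, the compound median plus 3 SD, cut at about 4.7% in these data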;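 note: MRP-1 overexpressing cells given doxorubicin 25 µM after compound pretreatment; 18-22 h compound pretreatment then 72 h with doxorubicin before readout; 0% = doxorubicin-only wells and 100% = vehicle-treated cells without doxorubicin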
FAK inh: FAK (human) kinase inhibition | biochemical FAK kinase activity assay | Q05397 | hit rate 0.84% among 97,000 | AID 727 | inhibition, %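 (tested at 7 µM)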; in the data active = inhibition above about 19%;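 note: 0% = DMSO and 100% = reference compound high control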
MRP reversal: reverses drug resistance mediated by MRP. H69AR cells + 2 uM doxorubicin, CellTiter-Glo, 72 h. differential viability (reversal), % at 10 µM. hit rate 0.04% among 85,000. AID 602;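 active = viability drop by adding the cancer drug above about 55%, with treated viability meeting a 40% cutoff, limit read from the data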;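 note: viability without doxorubicin minus viability with 2 µM doxorubicin for each compound; larger differential means the compound sensitizes cells more to doxorubicin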
PLAP activator: human PLAP activation | P05187 | purified PLAP enzyme, luminescent substrate read-out; active compounds read high | activation fold at 20 µM | hit rate 1.2% among 96,000 | AID 696; in the data active = activation fold above about 2
Target sequence (P05187 whole entry, looked up): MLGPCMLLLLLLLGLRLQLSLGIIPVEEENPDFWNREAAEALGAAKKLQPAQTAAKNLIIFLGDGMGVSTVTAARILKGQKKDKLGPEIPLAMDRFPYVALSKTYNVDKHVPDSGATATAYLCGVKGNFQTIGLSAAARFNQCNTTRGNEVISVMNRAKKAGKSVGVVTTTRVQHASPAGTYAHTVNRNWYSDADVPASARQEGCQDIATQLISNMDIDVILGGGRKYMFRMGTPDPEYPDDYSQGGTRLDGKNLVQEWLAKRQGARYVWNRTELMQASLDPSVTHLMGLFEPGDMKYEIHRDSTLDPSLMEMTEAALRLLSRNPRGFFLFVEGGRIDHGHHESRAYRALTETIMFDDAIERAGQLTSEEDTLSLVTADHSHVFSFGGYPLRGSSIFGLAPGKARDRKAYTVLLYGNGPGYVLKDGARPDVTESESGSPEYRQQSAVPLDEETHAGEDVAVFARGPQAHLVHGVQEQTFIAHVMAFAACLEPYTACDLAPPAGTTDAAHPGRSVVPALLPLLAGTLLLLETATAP
* = called active by the depositor. Most compounds without a hit are left out; they make up all but 2.2% or so of the library.

What do the screens show for `Cc1nn(Cc2cccc(C(=O)N3N=C(C(F)F)CC3(O)C(F)F)c2)c(C)c1[N+](=O)[O-]` (stereo not given)?
PTPN22 inh 2: 1; PTPN22 act: -1; MRP1 act: 0; FAK inh: -1; PLAP activator: 1.5

Results for Cc1cccc(C)c1OCCSc1n[nH]c(N)n1 ?
PTPN22 inh 2: -9; PTPN22 act: 7; MRP1 act: -2; FAK inh: 0; PLAP activator: 2*

What do the screens show for `Cc1ccc(Nc2nc(CSc3nnc(-c4ccc(F)cc4)n3C)cs2)cc1`?
MRP1 act: 0

How did O=C(CSc1nc2ccccc2c(=O)[nH]1)c1cccs1 do in these assays?
PTPN22 inh 2: 2; PTPN22 act: -4; MRP1 act: -1; FAK inh: 4; MRP reversal: -4; PLAP activator: 1

How did COC(=O)/C(=N\Nc1ccc(Cl)cc1)Sc1nnc(-c2ccc(OC)cc2)n1C do in these assays?
MRP1 act: -1

How did CCOC(=O)C(=O)Nc1nnc(CCc2ccccc2)s1 do in these assays?
PTPN22 inh 2: -16; PTPN22 act: 12; MRP1 act: -1; FAK inh: 0; MRP reversal: 9

How did Cc1ccc2nc(C(O)C(O)c3nc4ccc(C)cc4[nH]3)[nH]c2c1 (stereo not given) do in these assays?
PTPN22 inh 2: 9; PTPN22 act: -7; MRP1 act: -2; FAK inh: 1; MRP reversal: -3; PLAP activator: 2.1*

How did O=[N+]([O-])c1cccc(CSc2nnc(Cc3ccccc3)n2-c2ccc(F)cc2)c1 do in these assays?
MRP1 act: -4

What do the screens show for `CC(=O)NCCn1c(SCc2ccccc2C)nc2ccccc2c1=O`?
PTPN22 inh 2: -4; PTPN22 act: 7; MRP1 act: 0; FAK inh: -4; MRP reversal: -5; PLAP activator: 1.3

How did COc1cccc(OCCc2c(C)n[nH]c2C)c1 do in these assays?
PTPN22 inh 2: 12; PTPN22 act: -10; MRP1 act: 1; FAK inh: -1; PLAP activator: 1.1

What do the screens show for `CC(=O)Nc1ccccc1O`?
MRP1 act: -2; MRP reversal: -1

How did COC(=O)c1ccc(COc2cc(O)c3c(c2)OC(C)(C)CC3=O)cc1 do in these assays?
PTPN22 inh 2: -6; PTPN22 act: 2; MRP1 act: 6.1*; FAK inh: 0; MRP reversal: 6; PLAP activator: 0.9

What do the screens show for `O=c1[nH]c(C2CCCN(S(=O)(=O)c3ccccc3)C2)nc2c1nnn2Cc1ccccc1F` (stereo not given)?
MRP1 act: 1; MRP reversal: 20

How did CCOc1ccc2nc(Nc3nc4c(c(=O)[nH]3)CCC4)nc(C)c2c1 do in these assays?
MRP reversal: 2

What do the screens show for `CC1=NN(C(=O)c2cccc(Cn3nc(C)c([N+](=O)[O-])c3C)c2)C(O)(C(F)(F)F)C1` (stereo not given)?
PTPN22 inh 2: 5; PTPN22 act: -2; MRP1 act: 0; FAK inh: 0; PLAP activator: 2.1*

What do the screens show for `CCOc1ccccc1NC(=O)CN(c1ccc(C)cc1)S(=O)(=O)c1c(C)noc1C`?
PTPN22 inh 2: 27*; PTPN22 act: -24; MRP1 act: 1; FAK inh: 4; MRP reversal: -30; PLAP activator: 0.9

How did Cn1c(CSc2nc3ccccc3s2)nc2ccccc21 do in these assays?
PTPN22 inh 2: 2; PTPN22 act: -4; MRP1 act: -3; FAK inh: 1; MRP reversal: 18; PLAP activator: 1.2

How did CCCCOC(=O)c1ccc(NC(=O)CSCc2n[nH]c(=O)[nH]2)cc1 do in these assays?
PTPN22 inh 2: 0; PTPN22 act: -1; MRP1 act: -1; FAK inh: -1; MRP reversal: -5; PLAP activator: 2.1*

How did O=C(Nc1ccc(CCC(=O)N2CCCC2)cc1)c1ncn[nH]1 do in these assays?
PTPN22 inh 2: 0; PTPN22 act: -1; MRP1 act: -3; FAK inh: 1; MRP reversal: 0; PLAP activator: 1

Results for O=c1c2c3c(sc2n2c(=S)[nH]nc2n1Cc1ccccc1)CN(Cc1ccccc1)CC3 ?
PTPN22 inh 2: 8; PTPN22 act: -9; FAK inh: 5; MRP reversal: -12

What do the screens show for `NC(=O)c1ccsc1NC(=O)c1ccc2c(c1)CCCC2`?
MRP1 act: -4

What do the screens show for `CCCCCN(C(=O)NC(=O)Nc1ccc(C)cc1)S(=O)(=O)c1ccccc1`?
MRP1 act: 0

Results for N#CC1(C#N)[C@@H](C(=O)C23CC4CC(CC(C4)C2)C3)C12CCOCC2 ?
MRP1 act: -3

Results for Cc1cc(C)nc(Nc2n[nH]c(-c3ccc(N)cc3)n2)n1 ?
PTPN22 inh 2: -6; PTPN22 act: 8; MRP1 act: -2; FAK inh: 1; MRP reversal: 3; PLAP activator: 2.4*

How did Cc1nc(CS(=O)(=O)c2ccc(Cl)cc2)cc(Sc2ccc(Cl)cc2)n1 do in these assays?
PTPN22 inh 2: 12; PTPN22 act: -8; MRP1 act: -1; FAK inh: 3; PLAP activator: 1.5

How did CCOc1cc(CN2CCN(C(=O)c3ccco3)CC2)ccc1OC do in these assays?
MRP1 act: 1; MRP reversal: 10; PLAP activator: 1.6

How did CC(=O)N1CCN=C1SCc1ccc(F)cc1 do in these assays?
PTPN22 inh 2: -14; PTPN22 act: 10; MRP1 act: 4; FAK inh: -4; MRP reversal: 3; PLAP activator: 0.9

Results for COc1cccc(/C=N/NC(=O)CCc2c(C)n[nH]c2C)c1 ?
PTPN22 inh 2: 3; PTPN22 act: -2; MRP1 act: 0; FAK inh: 2; MRP reversal: 18; PLAP activator: 2.1*

How did O=C(Nc1nc(N2C(=O)c3ccccc3C2=O)n(-c2ccccc2)n1)c1ccccc1 do in these assays?
MRP1 act: -3

What do the screens show for `Cc1c(Cc2ccccc2)sc(NC(=O)c2ccco2)c1C(N)=O`?
PTPN22 inh 2: 18; PTPN22 act: -18; MRP1 act: 0; FAK inh: 25*; MRP reversal: 7

What do the screens show for `CCCOc1ccccc1C1C(C(=O)OC)=CN(C(C)C)C=C1C(=O)OC`?
PTPN22 inh 2: 0; PTPN22 act: -1; MRP1 act: -3; FAK inh: 1; MRP reversal: 19; PLAP activator: 2*

What do the screens show for `CCCCN(CC)CCCNC(=O)C1c2ccccc2C(=O)N(C)C1c1cn(C)c2ccccc12` (stereo not given)?
PTPN22 inh 2: -1; PTPN22 act: 4; MRP1 act: -3; FAK inh: 0; MRP reversal: 3; PLAP activator: 2*

How did Cc1c(CN(C)C)c2c(n1C)C(=O)c1ccc(Br)cc1-2 do in these assays?
PTPN22 inh 2: -6; PTPN22 act: 4; MRP1 act: -3; FAK inh: -5; MRP reversal: 12; PLAP activator: 1.4

Results for Nn1c(SCc2nc3ccccc3[nH]2)nnc1C1CCCCC1 ?
PTPN22 inh 2: 1; PTPN22 act: -3; MRP1 act: -1; FAK inh: 5; MRP reversal: -6; PLAP activator: 2.1*

How did CCCCN(CC)CCNC(=O)C1c2cc(OC)c(OC)cc2C(=O)N2CCc3ccccc3C12 (stereo not given) do in these assays?
PTPN22 inh 2: 5; PTPN22 act: -7; MRP1 act: -3; FAK inh: 1; MRP reversal: 8; PLAP activator: 2*

What do the screens show for `O=C(Nc1ccc2nc(-c3ccc4nc[nH]c4c3)[nH]c2c1)c1cccs1`?
PTPN22 inh 2: 22; PTPN22 act: -20; MRP1 act: -1; FAK inh: 0; MRP reversal: -22; PLAP activator: 2.1*
